# Values joined by “and” are separate entries in the source; they are usually repeats but may differ in a detail not shown here. Equal values may be shown once. Results filed as inconclusive are left out. A call without a number means that no potency is given here. Active and inactive are the calls of the source. Unless noted, calls come from the whole dose curve; as a rule, active = well fitted curve in the direction sought with a large enough effect; inconclusive = small, poorly fitted or top-dose-only effect, or another doubt; inactive = no such curve, though single readings can be large; an effect the other way counts as inactive or inconclusive.
# Assays:
# [1] = qHTS to identify inhibitors of the type 1 interferon - major histocompatibility complex class I in skeletal muscle: primary screen against the NCATS Mechanism Interrogation Plate v5.0 (MIPE) Libary (AID 1347411); note: nearly all actives have a fitted effect of over 65% in size; note: potency is the fitted concentration of half-maximal effect
# Summary of the method: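 Immortalized human C25cl48 myoblasts with HiBit knocked into endogenous HLA-B*08:01 were stimulated with 4.0 ng/ml IFN-beta and exposed to compounds (11-point 1:3 titration, top 46 uM final) for 24 hrs at 37 C; HiBiT lytic luminescence measured.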
# [2] = target: Calcium and integrin-binding protein 1 (Homo sapiens) (UniProt Q99828); assay: Primary qHTS for Identification of Calcium Integrin Binding Protein 1 (CIB1) Competitor (AID 1508620); note: potency is the fitted concentration of half-maximal effect
# Calcium and integrin-binding protein 1 (Homo sapiens), sequence (Q99828 whole entry, looked up): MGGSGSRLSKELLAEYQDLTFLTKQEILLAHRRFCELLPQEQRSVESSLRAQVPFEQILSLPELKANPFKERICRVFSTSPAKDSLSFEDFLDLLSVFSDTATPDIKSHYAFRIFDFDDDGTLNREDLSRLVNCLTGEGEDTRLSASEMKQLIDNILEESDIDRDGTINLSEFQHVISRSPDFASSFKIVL
# Summary of the method: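 Fluorescence polarization competition: CIB1-GST (1 uM final) preincubated with compound 15 min at room temperature, then FITC-labeled alphaIIb peptide (100 nM final) added for another 15 min. Polarization read at Ex 480/Em 540.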
# [3] = target: Cytochrome P450 2D6 (Homo sapiens) (UniProt P10635); assay: Cytochrome P450 family 2 subfamily D member 6 (CYP2D6) small molecule antagonists: luciferase biochemical (cell-free) qHTS assay (AID 1645840; active = well fitted curve in the direction sought with a large enough effect in the repeat runs; an effect the other way counts as inactive or inconclusive; note: nearly all actives have a fitted effect of over 55% in size; note: potency is the fitted concentration of half-maximal effect)
# Cytochrome P450 2D6 (Homo sapiens), sequence (P10635 whole entry, looked up): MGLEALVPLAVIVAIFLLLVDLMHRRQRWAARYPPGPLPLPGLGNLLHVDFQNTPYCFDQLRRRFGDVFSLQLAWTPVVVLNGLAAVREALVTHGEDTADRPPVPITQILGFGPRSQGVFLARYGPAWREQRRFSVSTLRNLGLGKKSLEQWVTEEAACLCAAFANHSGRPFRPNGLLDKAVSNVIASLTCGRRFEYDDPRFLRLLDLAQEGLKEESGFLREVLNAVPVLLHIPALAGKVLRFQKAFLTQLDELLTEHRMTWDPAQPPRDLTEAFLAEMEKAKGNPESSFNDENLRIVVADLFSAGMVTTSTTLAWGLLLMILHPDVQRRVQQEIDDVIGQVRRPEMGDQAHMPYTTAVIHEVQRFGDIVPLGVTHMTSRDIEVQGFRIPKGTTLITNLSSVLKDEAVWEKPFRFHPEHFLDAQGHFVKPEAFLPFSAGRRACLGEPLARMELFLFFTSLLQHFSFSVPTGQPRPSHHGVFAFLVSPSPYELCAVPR
# Summary of the method: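 P450-Glo luminescent screen: recombinant CYP2D6 enzyme–proluciferin substrate mix preincubated with compound 10 min at room temperature, then NADPH regeneration added for 1 h at room temperature. Detection reagent added for 20 min; luciferin light read as relative luminescence units.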
# [4] = target: Cytochrome P450 2C9 (Homo sapiens) (UniProt P11712); assay: Cytochrome P450 family 2 subfamily C member 9 (CYP2C9) small molecule antagonists: luciferase biochemical (cell-free) qHTS assay (AID 1645842; active = well fitted curve in the direction sought with a large enough effect in the repeat runs; an effect the other way counts as inactive or inconclusive; note: nearly all actives have a fitted effect of over 55% in size; note: potency is the fitted concentration of half-maximal effect)
# Cytochrome P450 2C9 (Homo sapiens), sequence (P11712 whole entry, looked up): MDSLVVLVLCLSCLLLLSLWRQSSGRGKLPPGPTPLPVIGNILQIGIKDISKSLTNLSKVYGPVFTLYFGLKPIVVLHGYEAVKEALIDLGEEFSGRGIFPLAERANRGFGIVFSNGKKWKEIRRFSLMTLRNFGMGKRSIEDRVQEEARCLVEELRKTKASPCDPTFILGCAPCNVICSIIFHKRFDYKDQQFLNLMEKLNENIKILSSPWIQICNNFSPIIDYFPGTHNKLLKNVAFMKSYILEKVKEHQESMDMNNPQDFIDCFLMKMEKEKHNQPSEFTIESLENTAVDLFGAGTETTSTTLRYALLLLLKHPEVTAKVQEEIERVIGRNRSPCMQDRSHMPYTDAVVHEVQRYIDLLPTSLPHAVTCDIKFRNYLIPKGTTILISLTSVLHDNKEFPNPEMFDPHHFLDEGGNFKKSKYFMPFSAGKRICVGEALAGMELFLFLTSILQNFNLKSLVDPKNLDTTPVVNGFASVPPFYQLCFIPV
# Summary of the method: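 Luminescence, after 20 min with luciferin detection reagent, reflected CYP2C9 turnover during a 1 h NADPH-driven reaction at 37C. Enzyme-substrate mix contained 0.4% bovine serum albumin and was preincubated with compound 10 min at room temperature.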
# [5] = Primary qHTS for inhibitors of nuclear receptor binding SET domain protein 2 (NSD2) in an isogenic RCH-ACV NSD2 p.E1099K mutant (9B) (AID 1645876); note: nearly all actives have a fitted effect of over 70% in size; note: potency is the fitted concentration of half-maximal effect
# [6] = Primary qHTS for inhibitors of nuclear receptor binding SET domain protein 2 (NSD2) in an RCH-ACV wild type WT cells (2C) (AID 1645877); note: nearly all actives have a fitted effect of over 70% in size; note: potency is the fitted concentration of half-maximal effect
# [7] = target: Catechol O-methyltransferase (Homo sapiens) (UniProt P21964); assay: Confirmatory Screen for Target Class Profiling of Small Molecule Inhibitors of Methyltransferases (AID 1745852); settings: MTase-Glo luminescence, SAH detection, recombinant enzyme; measured here: COMT max response; stronger effect = lower value
# Catechol O-methyltransferase (Homo sapiens), sequence (P21964 whole entry, looked up): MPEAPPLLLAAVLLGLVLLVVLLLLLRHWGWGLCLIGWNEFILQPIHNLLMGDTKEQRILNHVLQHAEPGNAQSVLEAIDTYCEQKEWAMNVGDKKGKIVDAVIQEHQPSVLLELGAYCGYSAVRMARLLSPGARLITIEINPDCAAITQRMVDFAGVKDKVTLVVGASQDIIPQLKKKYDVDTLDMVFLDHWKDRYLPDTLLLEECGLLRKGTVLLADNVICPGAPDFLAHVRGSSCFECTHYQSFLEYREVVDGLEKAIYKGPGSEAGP
# [8] = target: Cytochrome P450 3A4 (Homo sapiens) (UniProt P08684); assay: Cytochrome P450 family 3 subfamily A member 4 (CYP3A4) small molecule antagonists: luciferase qHTS assay (AID 1645841; active = well fitted curve in the direction sought with a large enough effect in the repeat runs; an effect the other way counts as inactive or inconclusive; note: nearly all actives have a fitted effect of over 45% in size)
# Cytochrome P450 3A4 (Homo sapiens), sequence (P08684 whole entry, looked up): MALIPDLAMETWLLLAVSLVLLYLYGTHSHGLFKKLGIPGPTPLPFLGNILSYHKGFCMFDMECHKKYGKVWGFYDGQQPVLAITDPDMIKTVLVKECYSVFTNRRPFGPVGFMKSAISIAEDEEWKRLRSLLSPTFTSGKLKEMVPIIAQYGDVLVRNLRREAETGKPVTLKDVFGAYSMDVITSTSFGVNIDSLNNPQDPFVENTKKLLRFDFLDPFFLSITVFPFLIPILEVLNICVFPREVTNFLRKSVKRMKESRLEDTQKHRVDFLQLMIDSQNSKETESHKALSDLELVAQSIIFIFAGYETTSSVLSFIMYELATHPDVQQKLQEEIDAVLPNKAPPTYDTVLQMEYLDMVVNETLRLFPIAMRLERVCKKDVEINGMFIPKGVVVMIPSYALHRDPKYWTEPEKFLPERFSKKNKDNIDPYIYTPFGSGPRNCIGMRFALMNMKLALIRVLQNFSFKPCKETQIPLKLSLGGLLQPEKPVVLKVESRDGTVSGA
# Summary of the method: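 P450-Glo CYP3A4 enzyme with proluciferin substrate was preincubated with DMSO-dissolved compounds for 10 min at room temperature. NADPH regeneration solution started a 1 h reaction. Detection reagent stopped it, and luminescence was read after 20 min.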
# [9] = qHTS to identify inhibitors of the type 1 interferon - major histocompatibility complex class I in skeletal muscle: primary screen against the NCATS Pharmaceutical Collection (AID 1347407);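 note: luminescence of HiBiT knocked into endogenous HLA-B as interferon-induced MHC class I level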
# Summary of the method: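 Compounds […] were added to CRISPR-engineered HLA-B-HiBiT C25cl48 human myoblasts with 4.0 ng/ml IFN-beta. After 24 hrs at 37 C, cells were lysed and HiBiT luminescence measured.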
# [10] = target: Protein phosphatase 1D (Homo sapiens) (UniProt O15297); assay: RapidFire Mass Spectrometry qHTS Assay for Modulators of WT P53-Induced Phosphatase 1 (WIP1) (AID 1347424);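 note: amount of dephosphorylated VEPPL-S-QETFS peptide product formed by WIP1; series mostly up to about 63 µM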
# Protein phosphatase 1D (Homo sapiens), sequence (O15297 whole entry, looked up): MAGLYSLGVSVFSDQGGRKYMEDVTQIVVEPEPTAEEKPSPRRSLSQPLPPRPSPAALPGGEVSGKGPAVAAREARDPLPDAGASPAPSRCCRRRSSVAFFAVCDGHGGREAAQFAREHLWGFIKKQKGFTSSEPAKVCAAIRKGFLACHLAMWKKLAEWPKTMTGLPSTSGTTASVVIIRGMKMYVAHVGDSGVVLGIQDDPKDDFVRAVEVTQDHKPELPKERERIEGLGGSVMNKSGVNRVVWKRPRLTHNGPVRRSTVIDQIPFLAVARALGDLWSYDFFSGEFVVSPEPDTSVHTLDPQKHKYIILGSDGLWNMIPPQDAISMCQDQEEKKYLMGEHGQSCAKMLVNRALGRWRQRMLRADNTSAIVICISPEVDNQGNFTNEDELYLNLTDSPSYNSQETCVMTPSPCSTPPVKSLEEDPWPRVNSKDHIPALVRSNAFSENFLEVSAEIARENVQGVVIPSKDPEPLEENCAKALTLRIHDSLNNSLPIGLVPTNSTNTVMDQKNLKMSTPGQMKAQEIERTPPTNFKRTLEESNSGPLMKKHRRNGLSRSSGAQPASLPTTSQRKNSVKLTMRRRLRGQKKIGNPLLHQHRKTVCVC
# Summary of the method: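 WIP1 (10 nM final) was preincubated 1 h at room temperature with compounds in Tris-HCl pH 7.5, 30 mM MgCl2, TCEP, EGTA, BSA; 2 uM VEPPL-pS-QETFS phosphopeptide was added for 5 min, quenched with formic acid, and dephosphorylated product quantified by RapidFire MS.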
# [11] = target: Protein phosphatase 1D (Homo sapiens) (UniProt O15297); assay: Rhodamine-PBP qHTS Assay for Modulators of WT P53-Induced Phosphatase 1 (WIP1) (AID 1347425)
# Summary of the method: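 Steps: enzyme with Rh-PBP sensor and compounds, room-temperature incubation of 1 hr, baseline read, addition of VEPPL-pS-QETFS (10 uM final), kinetic fluorescence reads at 525/598 nm. Activity equals final minus baseline signal.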
# [12] = A High-Content qHTS Against Drug Library for the Identification of Small Molecules that Inhibit DYT1 Early Onset Primary Dystonia-Associated Cell Pathology (AID 1645839; calls by dose curve; note: potency is the fitted concentration of half-maximal effect)
# Summary of the method: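 Readout: %pathology, the punctate EGFP-TorsinA distribution from imaging, as the primary channel and cell count as the toxicity counterscreen. HEK293 Flp-In cells expressing delE TorsinA were induced with tetracycline and treated with compound for 48 h.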
# [13] = target: N-terminal Xaa-Pro-Lys N-methyltransferase 1 (Homo sapiens) (UniProt Q9BV86); assay: Confirmatory qHTS for Inhibitors of N-terminal methyltransferase 1 (NTMT1): MTaseGlo Assay (AID 1645874); note: potency is the fitted concentration of half-maximal effect; nearly all actives have a fitted effect of over 65% in size
# N-terminal Xaa-Pro-Lys N-methyltransferase 1 (Homo sapiens), sequence (Q9BV86 whole entry, looked up): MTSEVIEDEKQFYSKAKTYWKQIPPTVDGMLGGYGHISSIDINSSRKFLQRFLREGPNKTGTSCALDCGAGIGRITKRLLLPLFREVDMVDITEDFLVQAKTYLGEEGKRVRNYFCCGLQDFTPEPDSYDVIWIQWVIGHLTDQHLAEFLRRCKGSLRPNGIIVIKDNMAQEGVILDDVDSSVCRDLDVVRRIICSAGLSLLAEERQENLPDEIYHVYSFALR
# Summary of the method: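 Compounds are incubated with 125 nM NTMT1 and 100 uM SAM for 15 min before the SPKRIA peptide (1 uM) starts a 30 min room-temperature methylation. SAH is measured by coupled luciferase luminescence and curves fitted to a Hill equation.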
# [14] = Primary qHTS for inhibitors of La Crosse Virus (LACV) - induced cell death in SH-SY5Y cells (AID 1508616);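 note: top concentration of the series differs between compounds; higher means more rescue of cells from virus-induced death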
# Summary of the method: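 Luminescent ATP readout (ATPLite 1step, 5 min room temperature) measured rescue from LACV-induced death after 6 days of infection at 0.01 MOI; normalized to infected DMSO wells and uninfected DMSO wells.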
# [15] = target: Calcium and integrin-binding protein 1 (Homo sapiens) (UniProt Q99828); assay: Confirmatory qHTS for Identification of Calcium Integrin Binding Protein 1 (CIB1) Competitor (AID 1508617); settings: CIB1 binding competition assay, biochemical qHTS; note: potency is the fitted concentration of half-maximal effect; nearly all actives have a fitted effect of over 65% in size
# Summary of the method: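 Binding competition between test compounds and fluorescent alphaIIb peptide for 1 uM CIB1-GST is monitored by FP at 480/540 nm. Final compound range is up to 114 uM; unlabeled peptide serves as reference competitor.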
smiles,measurement,setting,value
CCNCc1nc2c(N)nc3ccccc3c2n1CC(C)(C)O,Potency,[1],inactive
same,Potency,[2],inactive
same,Potency,[3],5.35 µM (active)
c1cc(Nc2cc(C3CC3)[nH]n2)nc(Nc2ccc3nc[nH]c3c2)n1,Potency,[1],1.31 µM (active)
same,Potency,[2],inactive
same,Potency,[4],9.52 µM (active)
same,Potency,[5],417 nM (active)
same,Potency,[6],468 nM (active)
Cc1ccc(S(=O)(=O)Cc2nc(-c3ccc(C(=O)NCc4cccnc4)cc3)oc2C)cc1,Potency,[1],inactive
same,Potency,[2],inactive
same,Potency,[3],inactive
same,Potency,[5],13.2 nM (active)
same,Potency,[6],18.6 nM (active)
CCN1CCN(Cc2ccc(NC(=O)c3ccc(C)c(/C=C/c4cnc5[nH]ccc5c4OC)c3)cc2C(F)(F)F)CC1,Potency,[1],6.58 µM (active)
same,Potency,[2],inactive
same,Potency,[3],6.74 µM (active)
same,Potency,[4],12 µM (active)
same,Potency,[5],129 nM (active) and 1.05 µM (active)
same,Potency,[6],230 nM (active) and 1.18 µM (active)
CC(C)c1cc(CNc2nc(Nc3cc(C4CC4)[nH]n3)cc(N3CCN(C)CC3)n2)on1,Potency,[1],0.523 µM (active)
same,Potency,[2],inactive
same,Potency,[3],2.68 µM (active)
same,Potency,[5],64.9 nM (active) and 525 nM (active)
same,Potency,[6],29 nM (active) and 66.1 nM (active)
same,activity,[7],-7.12%
NC[C@@](O)(c1ccc(Cl)cc1)c1ccc(-c2cn[nH]c2)cc1,Potency,[1],7.39 µM (active)
same,Potency,[2],inactive
same,Potency,[4],1.2 µM (active)
same,Potency,[5],6.49 µM (active) and 5.25 µM (active)
same,Potency,[6],4.59 µM (active) and 4.68 µM (active)
same,activity,[7],1.95%
Cc1cccc(Oc2cnc(=O)[nH]c2)c1,Potency,[1],inactive
same,Potency,[2],inactive
same,Potency,[3],inactive
same,Potency,[4],inactive
same,Potency,[5],inactive
same,Potency,[6],inactive
CS(=O)(=O)N1CCC(NC(=O)c2[nH]ncc2NC(=O)c2c(Cl)cccc2Cl)CC1,Potency,[1],1.47 µM (active)
same,Potency,[2],inactive
same,Potency,[3],inactive
same,Potency,[8],inactive
same,Potency,[4],21.3 µM (active)
same,Potency,[5],525 nM (active)
same,Potency,[6],332 nM (active)
Cc1c(F)cc(C(=O)NC2CC2)cc1-c1c(F)cn2c(C(C)(C)C)nnc2c1F,Potency,[1],inactive
same,Potency,[2],inactive
Nc1ccccc1N,outcome,[9],inactive
same,Potency,[10],inactive
same,outcome,[11],inactive
same,Potency,[2],100 µM (active)
same,Potency,[12],35.5 µM (active)
same,Potency,[3],14.6 µM (active)
same,Potency,[4],35.6 µM (active)
O=C(NCc1cccc(O)c1)Nc1nc(-c2ccncc2)cs1,Potency,[1],18.6 µM (active)
same,Potency,[2],inactive
same,Potency,[3],0.849 µM (active)
same,Potency,[4],0.301 µM (active)
same,Potency,[5],9340 nM (active)
same,Potency,[6],2350 nM (active)
COc1cc2ncnc(Nc3ccc(F)c(Cl)c3)c2cc1NC(=O)/C=C/CN1CCCCC1,Potency,[1],7.39 µM (active)
same,Potency,[2],inactive
same,Potency,[3],0.0477 µM (active)
same,Potency,[4],inactive
same,Potency,[13],35.5 µM (active)
same,Potency,[5],4170 nM (active)
same,Potency,[6],3320 nM (active)
same,activity,[7],-45.2%
COCCOc1ccc(N2CCN(CCn3ncc4c3nc(N)n3nc(-c5ccco5)nc43)CC2)cc1,Potency,[1],inactive
same,Potency,[2],inactive
same,Potency,[3],inactive
same,Potency,[4],inactive
same,Potency,[5],inactive
same,Potency,[6],inactive
O=C(O)c1c(O)c(-c2ccccc2)nc2ccccc12,outcome,[9],inactive
same,Potency,[10],inactive
same,outcome,[11],inactive
same,outcome,[14],inactive
same,Potency,[2],inactive
same,Potency,[12],inactive
same,Potency,[3],inactive
same,Potency,[5],inactive
same,Potency,[6],inactive
CCO[C@@H]1OC(=O)C[C@@H]1NC(=O)[C@@H]1CCCN1C(=O)[C@@H](NC(=O)c1ccc(N)c(Cl)c1)C(C)(C)C,Potency,[1],inactive
same,Potency,[2],inactive
same,Potency,[3],inactive
same,Potency,[4],inactive
same,Potency,[5],inactive
same,Potency,[6],inactive
COC(=O)N(C)c1c(N)nc(-c2nn(Cc3ccccc3F)c3ncccc23)nc1N,Potency,[1],inactive
same,Potency,[2],inactive
same,Potency,[4],23.9 µM (active)
same,Potency,[5],inactive
same,Potency,[6],inactive
CCOCCOC(=O)/C=C/c1ccc(OC)cc1,outcome,[9],inactive
same,Potency,[10],inactive
same,outcome,[11],inactive
same,Potency,[2],inactive
same,Potency,[12],inactive
same,Potency,[3],inactive
Cc1cc(O)c(-c2ccc([C@@H](C)CN(C)C)cc2)c2c1[nH]c(=O)c1sccc12,Potency,[1],0.104 µM (active)
same,Potency,[2],inactive
same,Potency,[5],74.2 nM (active)
same,Potency,[6],74.2 nM (active)
same,activity,[7],-22.7%
CC(C)c1c2cc(-c3ccnc(NC4CCC(NC5CCOCC5)CC4)n3)ccc2nn1C (stereo not given),Potency,[1],0.104 µM (active)
same,Potency,[2],inactive
same,Potency,[5],163 nM (active) and 148 nM (active)
same,Potency,[6],129 nM (active) and 93.4 nM (active)
same,activity,[7],-27.8%
CCN(CC)CCN(Cc1ccc(-c2ccc(C(F)(F)F)cc2)cc1)C(=O)Cn1c(SCc2ccc(F)cc2)nc(=O)c2c1CCC2,Potency,[15],35.5 µM (active)
same,Potency,[3],9.52 µM (active)
same,Potency,[5],2900 nM (active)
same,Potency,[6],3650 nM (active)
same,activity,[7],-2.67%
CO[C@H]1C[C@@H]2CC[C@@H](C)[C@@](O)(O2)C(=O)C(=O)N2CCCC[C@H]2C(=O)O[C@H]([C@H](C)C[C@H]2CC[C@@H](OP(C)(C)=O)[C@H](OC)C2)CC(=O)[C@H](C)/C=C(\C)[C@@H](O)[C@@H](OC)C(=O)[C@H](C)C[C@H](C)/C=C/C=C/C=C/1C,Potency,[2],inactive

# — PubChem BioAssay (NCATS)
